NTR1 ag: activates human neurotensin receptor 1; NTR1-U2OS beta-arrestin-GFP spot imaging, agonist mode; activation, % at 20 µM; 330,000 tested, 0.17% active; AID 493036;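 active = activation at or above 40% of the spot to cytoplasm intensity ratio, with at least 20 cells analyzed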;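 also: 0% = DMSO without peptide and 100% = 100 nM NTR1 peptide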
TLR4 MyD88 comp: blocks binding of human TLR4 to MyD88; 200,000 tested, 0.18% active; inhibition, % at 8.4 µM; AID 861; O00206+Q99836; HeLa CL3-4 TLR4/MyD88 BLA complementation, FRET ratio; in the data active = inhibition above about 25%;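 also: 0% = vehicle and 100% = reference inhibitor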
TLR9-MyD88 block: TLR9-MyD88 interaction inhibition. Q9NR96+Q99836. CHO BLA complementation TLR9-MyD88, CCF4 FRET ratio. inhibition, % at 4.98 µM. 340,000 tested, 0.21% active. AID 504734;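 active = inhibition above the mean over all tested compounds plus 3 SD, cut at about 21% in these data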;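 also: 0% = DMSO only wells and 100% = clavulanate BLA inhibitor control wells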
NOD2-RIPK2 inh: NOD2-RIPK2 protein interaction inhibition; O43353; CHO BLA complementation NOD2-RIPK2, CCF4 ratio; inhibition, % at 4.98 µM; 360,000 tested, 0.38% active; AID 624267; in the data active = inhibition above about 21%;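 also: 0% = vehicle only and 100% = reference blocker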
ABHD5-PLIN5 inh: blocks binding of human ABHD5 to perilipin-5 | Q00G26+Q8WTS1 | inhibition, % at 4 µM | AID 602281 | Split G. princeps luciferase complementation, luminescence, 4 h | 360,000 tested, 0.78% active;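 active = inhibition above the mean inhibition across every tested compound plus 3 SD, cut at about 22% in these data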;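 also: 0% = DMSO only wells and the 100% control is not disclosed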
Beta2AR agonist: agonists of human beta-2 adrenergic receptor inducing internalization. P07550. Am2.2-beta2AR cells, FAP receptor internalization, flow cytometry. response, % (no concentration beside the values). 340,000 tested, 0.43% active. AID 504454;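 active = response above a set limit, near 3 SD of response in nonfluorescent compounds, cut at about 42% in these data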
Target sequence (P07550 whole entry, looked up): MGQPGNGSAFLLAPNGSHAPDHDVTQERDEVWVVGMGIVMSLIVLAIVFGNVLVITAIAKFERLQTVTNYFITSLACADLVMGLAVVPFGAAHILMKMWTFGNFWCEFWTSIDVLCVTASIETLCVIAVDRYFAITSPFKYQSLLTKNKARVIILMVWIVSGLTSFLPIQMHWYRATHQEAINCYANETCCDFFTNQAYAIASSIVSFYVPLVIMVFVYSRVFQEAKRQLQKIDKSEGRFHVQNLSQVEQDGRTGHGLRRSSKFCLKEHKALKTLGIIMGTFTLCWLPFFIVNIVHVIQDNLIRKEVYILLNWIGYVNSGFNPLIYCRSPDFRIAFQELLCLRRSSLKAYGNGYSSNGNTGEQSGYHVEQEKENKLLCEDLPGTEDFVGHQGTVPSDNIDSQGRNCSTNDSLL
NTR1 ag conf: NTR1 (human) agonism, confirmed | shares compounds with NTR1 ag | NTR1-U2OS beta-arrestin-GFP translocation imaging | activation, % at 20 µM | 480 tested, 38% active | AID 504550;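 active = mean activation at 20 µM of at least 40%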;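 also: 0% = DMSO without peptide and 100% = 100 nM NTR1 peptide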
An asterisk follows results filed as active; . = no result shown. In the library only some 1.5% were active in any assay of this set; here they are far more common.

SMILES	NTR1 ag	TLR4 MyD88 comp	TLR9-MyD88 block	NOD2-RIPK2 inh	ABHD5-PLIN5 inh	Beta2AR agonist	NTR1 ag conf
Cc1c(CN2CCC(CO)(CCOc3ccccc3)CC2)[nH]c2c(Cl)cccc12	67*	14	-2	0	20	5	34
CCCS(=O)(=O)NC(=O)C1(C)CCCN(C(=O)c2ccc(C(=O)OC)cc2)C1 (centres undefined)	.	.	.	5	0	.	.
Cc1cc(N/N=C/c2ccccc2O)nc(-c2ccccc2O)n1	63*	-16	-11	8	-3	-5	2
CC(C)Cn1c(O)c(/C=C2\C=NN=C2c2ccccc2)sc1=S	59*	-14	0	-1	-19	34	61*
CN(CCc1ccccc1)C(C(=O)c1ccc2c(c1)OCO2)c1nnnn1-c1ccccc1NC(=O)OC(C)(C)C (centres undefined)	.	.	.	-2	-6	.	.
CCOC(=O)c1c(C)n(C)c2ccc(OCC(O)Cn3nc(C)c(Br)c3C)cc12 (centres undefined)	41*	-7	-7	-2	4	13	11
Nc1c(C(=O)Nc2ccc(S(=O)(=O)N3CCCC3)cc2)sc2nc3ccc(OC(F)(F)F)cc3cc12	87*	4	1	-12	-4	-4	22
CCC(=O)N1CCC1(C)C(=O)Nc1cc(-c2ccccc2)nn1C (centres undefined)	.	.	.	6	-2	.	.
COC(=O)c1ccc2c(=O)n(CCCCCC(=O)N3CCN(c4ccccc4)CC3)c(=O)[nH]c2c1	47*	-5	5	-4	-1	13	64*
COc1cc(/C=N/Nc2nc(-c3ccc(S(=O)(=O)N(C)C)cc3)cs2)ccc1O	70*	.	8	3	5	23	79*
CCCCNC(=O)C(NC(=O)c1cccs1)C(=O)c1ccccc1 (centres undefined)	.	.	.	-7	-4	.	.
FC(F)(F)c1nc(-c2cccs2)ncc1-c1nnnn1-c1ccc(Cl)cc1	57*	8	-2	-14	-5	11	20
O=[N+]([O-])c1cc(C(F)(F)F)ccc1NCCNC(=S)Nc1ccc(Cl)cc1	41*	11	0	-2	-5	-2	17
COc1ccc(-c2nc3c4ccccc4ccn3c2CC2CCCCC2)cc1OC	.	.	.	-17	8	.	.
COc1ccc(-c2cc(NC(C)=O)c3ncc(-c4ccccc4)n3c2)c(OC)c1	.	.	.	8	4	.	.
O=C(COc1ccccc1)NCC(=O)N/N=C/c1ccc(O)cc1O	42*	.	-6	-2	3	4	40
Cc1nn(-c2cc(N3CCCC3)ccc2[N+](=O)[O-])c(=O)c2ccccc12	-2	2	-4	-1	8	-6	.
COc1ccc(OC)c(N=C2C(=O)Nc3ccccc32)c1	3	13	3	-5	-6	-3	.
C(=C\c1nc(N2CCCCCC2)c2ccccc2n1)/c1ccccc1	42*	-9	-7	-7	-4	-5	17
COc1ccc(C(=O)CC(Nc2ccc([N+](=O)[O-])cc2)c2ccc(OC)cc2)cc1 (centres undefined)	2	-5	0	-5	-2	5	.
Cc1ccc2cc(C)c(SCC(=O)NCc3ccco3)nc2c1	0	0	1	-7	1	-4	.
CN(CC(=O)NC(=O)NC1CCCCC1)CC(=O)Nc1ccccc1C(F)(F)F	.	.	5	-6	-12	.	.
OCCN1CCN(C(c2cccs2)c2ccc3cccnc3c2O)CC1 (centres undefined)	.	5	.	.	.	.	.
CCOc1ccc(C(=O)Nc2nnc(NC(=S)Nc3ccccc3)s2)cc1	61*	-2	4	10	-2	103*	46*
O=C(OCc1ccc(COC(=O)c2ccc(O)cc2)cc1)c1ccc(O)cc1	46*	.	-6	5	-4	8	-1
SMILES	NTR1 ag	TLR4 MyD88 comp	TLR9-MyD88 block	NOD2-RIPK2 inh	ABHD5-PLIN5 inh	Beta2AR agonist	NTR1 ag conf
Oc1ccc(C[C@@H]2CNC(=S)N2CCCCC2CCCCC2)cc1	44*	-10	-6	-7	-16	-13	32
CCC(C)Sc1cccc(-c2nc3ccccn3c2NCc2ccccc2)c1 (centres undefined)	40*	.	1	11	-4	29	-4
CCC[C@@H](CN1CCC[C@H]1CN1C(N)=NC[C@@H]1Cc1ccccc1)N1C[C@@H](Cc2ccccc2)N(CCCC2CCCC2)C1=N	-1	.	-2	-9	18	-5	.
CN1CCC(=C2c3ccccc3CCc3sccc32)CC1	0	.	1	9	17	25	.
O=C(CN(c1cccc(C(F)(F)F)c1)S(=O)(=O)c1ccc(Cl)c([N+](=O)[O-])c1)NCc1ccccc1	43*	14	-3	-12	3	-1	0
COc1ccc(C(C)(O)c2nc(-c3ccc4ccccc4c3)cs2)cc1 (centres undefined)	.	.	.	9	-8	.	.
COc1ccc2c(c1OC)CN1CCc3cc4c(cc3[C@@H]1[C@@H]2O)OCO4	-3	-4	-4	-6	-2	-8	.
CC(C)(C)NNC(=S)Nc1cccc(C(F)(F)F)c1	1	.	-2	-2	-5	-7	.
CCc1ccc(S(=O)(=O)/N=C2\C=C(Nc3ccc(O)cc3)C(=O)c3ccccc32)cc1	45*	.	-8	9	3	45*	21
Oc1ccc(/C=N/Nc2nc(-c3ccc(Cl)cc3)cc(C(F)(F)F)n2)cc1	61*	-2	-17	4	-11	24	15
CC(NCC(O)COCCC12CC3CC(CC(C3)C1)C2)c1ccccc1 (centres undefined)	46*	4	11	14	11	34	69*
CC(C)(C)OC(=O)NCCc1nc(NC(=O)OCc2ccccc2)sc1C(=O)O	.	.	.	-9	-8	.	.
O=C(CSc1ccc(Cl)cc1)Nc1cccc(-c2nc3ncccc3o2)c1	52*	-7	-5	1	2	-1	33
CCCCNc1c(-c2ccc(OC)c(Sc3ccc(OC)cc3)c2)nc2ccccn12	56*	.	-8	-6	-2	28	71*
COCCc1ccc(OC2(C)CCN(Cc3ccc(OC)c4ccccc34)C2)cc1 (centres undefined)	.	.	.	-1	0	.	.
COc1ccc(Nc2nc(N)c([N+](=O)[O-])c(NC3CCCCC3)n2)cc1	46*	.	0	6	-1	17	15
CN(CC(=O)N1CCN(c2ccccn2)CC1)S(=O)(=O)c1ccc2ccccc2c1	-1	6	0	-28	-4	-2	.

Screening data (PubChem)
